# HIF-2a inh: HIF-2a inhibition | 786-0 RCC cells HIF-2a reporter, luciferase luminescence, overnight | inhibition, % at 18.8 µM | actives 0.72% (n = 360,000);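 active means inhibition of the luminescence signal of 40% or more relative to plate controls, in a single-dose primary screen at 18.75 µM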
# KKLEB tox: CF airway cell cytotoxicity counter-screen; actives 0.36% (n = 360,000); KKLEB CF airway cells viability, ATPlite luminescence, overnight; active compounds read low; cells stimulated with P. aeruginosa culture filtrate; activity change (cytotoxicity), % at 5 µM; AID 602141;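 active means corrected activity change at or below -50% at 5 µM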
# Peg3 promoter: inhibitors of Peg3 promoter | HeLa PEG-Prom luciferase reporter, luminescence, overnight | actives 1.7% (n = 360,000) | inhibition, % at 20 µM | AID 588405;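 active means inhibition of at least 50% at 20 µM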
# CF NFkB block: inhibitors of cystic fibrosis induced NF-kB. actives 0.86% (n = 360,000). KKLEB NF-kB-GFP reporter, PAF-induced, GFP fluorescence overnight. inhibition, % at 5 µM;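 active means at least 50% inhibition at 5 µM, scaled per plate between neutral and stimulator controls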;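 further: PAF is a Pseudomonas aeruginosa culture filtrate used as stimulus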
# MITF TRPM1 inh: reduces MITF-dependent TRPM1 promoter luciferase signal; actives 0.83% (n = 330,000); inhibition, % at 12.5 µM; SK-MEL-5 TRPM1 promoter luciferase, 24 h;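 active means mean inhibition across replicates of 60% or more, whatever share of single replicates reaches that level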
# ABHD5-PLIN5 inh: ABHD5-PLIN5 protein interaction inhibition. Q00G26+Q8WTS1. Split G. princeps luciferase complementation, luminescence, 4 h. inhibition, % at 4 µM. actives 0.78% (n = 360,000). AID 602281;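 active means inhibition above the mean inhibition across every tested compound plus 3 SD, cut at about 22% in these data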
# Target sequence (Q00G26 whole entry, looked up): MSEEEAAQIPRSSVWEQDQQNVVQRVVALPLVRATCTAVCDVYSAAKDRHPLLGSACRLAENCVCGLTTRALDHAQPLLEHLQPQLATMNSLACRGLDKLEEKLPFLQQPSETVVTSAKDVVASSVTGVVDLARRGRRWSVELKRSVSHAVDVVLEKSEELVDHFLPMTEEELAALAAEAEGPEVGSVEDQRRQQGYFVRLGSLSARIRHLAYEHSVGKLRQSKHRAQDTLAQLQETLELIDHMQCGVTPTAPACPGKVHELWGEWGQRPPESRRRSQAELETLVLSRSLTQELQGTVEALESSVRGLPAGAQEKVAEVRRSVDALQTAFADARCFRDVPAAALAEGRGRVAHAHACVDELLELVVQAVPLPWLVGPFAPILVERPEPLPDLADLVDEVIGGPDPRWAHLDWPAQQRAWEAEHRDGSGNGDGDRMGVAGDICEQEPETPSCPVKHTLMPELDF
# Target sequence (Q8WTS1 whole entry, looked up): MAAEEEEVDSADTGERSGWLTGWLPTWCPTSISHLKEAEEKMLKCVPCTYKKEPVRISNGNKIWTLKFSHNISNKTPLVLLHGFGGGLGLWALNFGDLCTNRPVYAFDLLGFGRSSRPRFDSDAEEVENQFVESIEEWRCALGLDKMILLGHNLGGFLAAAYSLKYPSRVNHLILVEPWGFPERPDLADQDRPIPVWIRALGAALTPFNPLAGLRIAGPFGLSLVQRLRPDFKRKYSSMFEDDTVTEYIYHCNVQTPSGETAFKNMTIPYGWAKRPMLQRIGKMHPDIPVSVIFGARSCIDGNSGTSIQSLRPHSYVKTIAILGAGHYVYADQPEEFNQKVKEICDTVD
# Mdm2-MdmX confirm: confirmation of inhibitors of human Mdm2/MdmX interaction, set 2 | shares compounds with HIF-2a inh | SaOS-2 split-luciferase Mdm2/MdmX complementation, luminescence | inhibition, % at 8 µM | actives 99% (n = 740) | AID 504601;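 active means mean inhibition of the luminescence signal across two replicates at or above 26 percent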
# HIF-2a conf: HIF-2a inhibition, single concentration confirmation. inhibition, % at 18.8 µM. 786-0 RCC cells, HIF-2a luciferase reporter luminescence, overnight. shares compounds with HIF-2a inh. actives 56% (n = 1,800);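 active means mean inhibition across four replicates of at least 40 percent at the single tested concentration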
# HIF-1a counter: HIF-1a inhibition counter-screen for HIF-2a hits. MiaPaCa-2 HIF-1a luciferase reporter, desferoxamine, overnight. inhibition, % at 18.8 µM. actives 72% (n = 1,800). shares compounds with HIF-2a inh;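 active means mean inhibition of the reporter signal across four replicates at the single tested dose of 50% or more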
# Numbers stand for hits; i = inactive; nt = no result shown. In the library only some 3% were active in any assay of this set; here they are far more common.
SMILES,HIF-2a inh,KKLEB tox,Peg3 promoter,CF NFkB block,MITF TRPM1 inh,ABHD5-PLIN5 inh,HIF-2a conf,HIF-1a counter,others
NS(=O)(=O)c1ccc(NC(=O)Nc2ccccc2)cc1,i,i,i,i,i,i,nt,nt,
Nc1c(CNCc2nnn(Cc3ccccc3)c2N)nnn1Cc1ccccc1,i,i,i,i,nt,i,nt,nt,
COc1ccc(CC(=O)NNC(=O)c2ccco2)cc1OC,i,i,i,i,i,i,nt,nt,
O=C(C[C@H]1C[C@H](C(=O)N2CCOCC2)[C@@]2(CCC3CCCC3)c3[nH]c4cc(-c5ccco5)ccc4c3CCN2C1=O)NCCN1CCOCC1,i,i,i,i,i,i,nt,nt,
N#C/C(=C\C=C\c1ccccc1[N+](=O)[O-])C(=O)NCc1ccccc1,81,i,105,i,69,i,61,102,
COc1cc(CNC2CCCC2)cc(Cl)c1OCc1ccccc1Cl,82.0,i,94.2,i,82.0,i,i,106.6,
COCCNC(=O)C1(C)CCN(C(=O)c2ccc3c(c2)C(C)(C)CCC3(C)C)C1 (stereo not given),i,i,i,i,nt,i,nt,nt,
CCOCc1nnc(NC(=O)c2c(-c3ccccc3)noc2C)s1,i,i,i,i,i,i,nt,nt,
Cc1ccnc(N/C=C(/NC(=O)c2ccccc2)C(=O)N/N=C\c2ccc(F)cc2)n1,66,i,i,i,i,i,69,88,
O=C(NCc1cccc(C(F)(F)F)c1)C1C(=O)Nc2ccccc2C(=O)N1Cc1ccccc1 (stereo not given),i,nt,nt,nt,nt,i,nt,nt,
Cc1ccc(C(=O)N/N=C\c2ccc([N+](=O)[O-])s2)cn1,63,i,i,i,109,i,56,56,
CCc1ccc(/C=C/c2c([N+](=O)[O-])c(=O)n(C)c(=O)n2C)cc1,46,i,i,i,i,i,i,i,
C[C@H](CO)N1C[C@H](C)[C@@H](CN(C)S(=O)(=O)c2ccccc2F)OCc2cnnn2CCCC1=O,i,i,i,i,nt,i,nt,nt,
CC(=O)Nc1ccc(NC(=O)CCCSc2nc3ccccc3s2)cc1,i,i,i,i,i,i,nt,nt,
O=S(=O)(c1ccc(SCc2cccc(Cl)c2)nc1)N1CCCC1,i,i,i,i,i,i,nt,nt,
CN(C)c1ncnc2c1ncn2C1OC(CO)C(O)C1O (stereo not given),52.0,i,i,i,i,i,i,i,
Cc1ccc(S(=O)(=O)N2CCOCC2)cc1NC(=O)CN1CCN(c2ccc(O)cc2)CC1,46,i,i,i,i,i,44,98,
O=C(CCCSc1nc2ccccc2s1)NC1=NCCS1,72.2,i,i,i,i,i,84.9,i,
CN(C)CCCNC(=O)C[C@H]1C[C@H](C(=O)N2CCCCC2)[C@@]2(C)c3[nH]c4ccc(Cl)cc4c3CCN2C1=O,i,i,i,i,i,i,nt,nt,
O=C(NCCc1ccc(Cl)cc1)c1nnc(Cc2ccc(Cl)cc2)o1,i,i,i,i,i,i,nt,nt,
CCn1nc(C)c(CNC(=O)C2CCC(=O)N(CCc3ccc(Cl)cc3)C2)c1C (stereo not given),i,i,i,i,i,i,nt,nt,
Cc1cccc(NC(=O)/C=C/c2ccc([N+](=O)[O-])s2)c1,48.8,i,107.4,i,94.6,i,i,103.2,
CCCCCCCCC[n+]1cccc2c3ccccc3ccc21,i,i,113,i,93,29,nt,nt,Mdm2-MdmX confirm=101
COc1ccc(C(C)=O)c(Oc2cc(NN3CCCCC3)c([N+](=O)[O-])cc2[N+](=O)[O-])c1,i,i,i,i,i,i,nt,nt,
Cn1nnnc1SCc1nc2scc(-c3ccc(Cl)cc3)c2c(=O)[nH]1,i,i,i,i,i,i,nt,nt,
SMILES,HIF-2a inh,KKLEB tox,Peg3 promoter,CF NFkB block,MITF TRPM1 inh,ABHD5-PLIN5 inh,HIF-2a conf,HIF-1a counter,others
COc1ccc(C)c2sc(N(CCCN(C)C)C(=O)c3ccc(S(=O)(=O)N4CCc5ccccc5C4)cc3)nc12,85,-84,102,75,96,i,i,97,
COc1cc2c(cc1OC)CN(C(=O)C(CCSC)NS(=O)(=O)c1ccc(C)cc1)CC2 (stereo not given),i,i,i,i,i,i,nt,nt,
COc1cc(OC)c(C(=O)/C=C/c2ccc(OCc3ccccc3)c(OC)c2)c(OC)c1,46,i,i,i,i,i,i,i,
CC(C)(C)C(=O)Cn1ncc(Cl)c(Cl)c1=O,95,i,104,i,91,i,i,106,
CC(=O)c1ccc(N2CCN(CC(=O)NC(=O)NCc3ccccc3)CC2)cc1,i,i,i,i,i,i,nt,nt,
Cc1scc(C(=O)N/N=C/c2ccc([N+](=O)[O-])o2)c1C,61.3,i,i,i,100.3,i,61.9,83.6,
Cc1ccc(C(=O)C2C(=O)C3CCC2C3)cc1 (stereo not given),46.1,i,i,i,nt,i,i,i,
O=C(COc1ccc(Cl)cc1Br)Nc1nnc(C2CC2)s1,i,i,i,i,i,i,nt,nt,
Oc1ccc(N=Nc2ccc3c(c2)OCCO3)c2cccnc12,i,i,i,i,64.7,i,nt,nt,Mdm2-MdmX confirm=88.7
NC[C@H](Cc1ccccc1)NCCCCC1CCCCC1,i,i,i,i,i,i,nt,nt,
c1c2c(cc3sc(N4CCOCC4)nc13)OCCO2,55,i,i,i,i,i,63,i,
Cc1cc(C(=O)Nc2ccc(CC(=O)O)cc2)c(C)o1,49,i,i,i,i,i,60,i,
CC(=O)N(C)C1=C(N2CCOCC2)C(=O)c2ccccc2C1=O,i,i,82.8,i,88.6,i,nt,nt,Mdm2-MdmX confirm=75.2
NC(Cc1ccc(Cl)cc1)c1csc(NC(=O)NCC2CCCCC2)n1 (stereo not given),61.4,i,92.5,i,nt,i,i,101.0,
CC(C)[C@H](N[C@@H](C)c1ccccc1)c1c(O)ccc2ccccc12,i,i,i,i,i,i,nt,nt,
COc1ccc(/C=C/C(=O)c2ccc([N+](=O)[O-])o2)cc1OC,nt,nt,nt,nt,nt,nt,nt,nt,Mdm2-MdmX confirm=99.4
CC(C)(C)c1ccc(C(=O)Nc2ccc(CC(=O)O)cc2)o1,83,i,i,i,73,i,96,79,
O=C(COC(=O)c1ccc(NS(=O)(=O)c2ccc(F)c(F)c2)cc1)NCC1CCCO1 (stereo not given),45,i,i,i,i,i,i,i,
CN(CC(=O)Nc1ccccc1Cl)C(=O)COC(=O)c1ccc(S(=O)(=O)C(F)F)cc1,i,i,i,i,i,i,nt,nt,
COC(=O)c1ccc(/C=C/c2nc3ccccc3c(=O)[nH]2)cc1,i,i,i,i,i,i,nt,nt,
COc1ccccc1N(CCC#N)C(=O)COC(=O)CCC(=O)c1ccc(F)cc1,i,i,i,i,i,i,nt,nt,
